Laboratory results as given in PubChem BioAssay (NCATS).

target: Glucocorticoid receptor (Homo sapiens) (UniProt P04150); test: GR-GFP Redistribution (AID 450); conditions: U2OS GR-GFP nuclear translocation, laser cytometry, 2 h; series mostly up to 20.6 µM
From the text: NIH Molecular Libraries Screening Centers Network [MLSCN]
NIH Chemical Genomics Center [NCGC]
The glucocorticoid receptor (GR) Redistribution assay (BioImage) enables the visualization of GR cytoplasmic to nuclear translocation by the use of a GR-GFP fusion. GR is normally cytosolic, however ligands such as dexamethasone, cause nuclear translocation where the protein binds to response elements and interacts with various co-factors to modulate transcription. Because both functional agonists and antagonists can induce nuclear translocation, this assay can detect ligands regardless of their effects on gene expression. GR-GFP expressing U20S cells were used here. Dexamethasone was the positive control for translocation and data normalization. Detection of nuclear translocation was performed in 1536-well plates using the Acumen laser scanning plate cytometer (TTP LabTech). Validation of this assay and a detailed protocol have been described.
NCGC Assay Protocol Summary:
GR-GFP U2OS cells were maintained in DMEM with Glutamax and high glucose, 1% v/v penicillin-streptomycin, and 0.5 mg/mL Geneticin. For cell culture, 10% […] fetal bovine serum (FBS) was used (Invitrogen #26140-079). For cell plating 10% dextran, charcoal-stripped FBS (Hyclone SH30068.03) was used. U2OS cells were trypsin treated, suspended in medium, and passed through a 40 um basket filter. The cells were seeded at 600 cells/5 uL/well into clear-bottom black sided 1536-well plates and incubated for approximately 20 hrs, 37degC, 5%, CO2 in a tissue culture incubator. Twenty-three nL of compound was delivered by pin tool and the plates were incubated as above for 2 hrs. The compounds were tested as a 7-point titration ranging from 46 uM to 0.6 nM. The cells were fixed using the Kalypsys Washer/Dispenser station. The fixing protocol involved aspiration of the cell media, addition of 6 uL/well of PBS, aspiration of PBS, addition of 5uL/well of 100% methanol, aspiration of methanol, and addition of 3 uL/well PBS with 1.5 uM propidium iodide (PI). The plates were read by the Acumen Explorer using a 1 x 8 um scan of the whole well area. PI fluorescence triggered the collection of PI and GFP signals. A nuclei population was defined by a 10 to 100 um width and depth filter that eliminated small and large fluorescent particles. Two subpopulations of nuclei were then defined by peak intensity of GFP fluorescence to obtain translocated and untranslocated objects. The number of translocated objects was used for data normalization.
Keywords: NIH Roadmap, MLSCN, MLI, MLSMR, sOGT, qHTS, NCGC
Potency means the concentration at half of the fitted maximal effect.

Glucocorticoid receptor (Homo sapiens), sequence (P04150 whole entry, looked up): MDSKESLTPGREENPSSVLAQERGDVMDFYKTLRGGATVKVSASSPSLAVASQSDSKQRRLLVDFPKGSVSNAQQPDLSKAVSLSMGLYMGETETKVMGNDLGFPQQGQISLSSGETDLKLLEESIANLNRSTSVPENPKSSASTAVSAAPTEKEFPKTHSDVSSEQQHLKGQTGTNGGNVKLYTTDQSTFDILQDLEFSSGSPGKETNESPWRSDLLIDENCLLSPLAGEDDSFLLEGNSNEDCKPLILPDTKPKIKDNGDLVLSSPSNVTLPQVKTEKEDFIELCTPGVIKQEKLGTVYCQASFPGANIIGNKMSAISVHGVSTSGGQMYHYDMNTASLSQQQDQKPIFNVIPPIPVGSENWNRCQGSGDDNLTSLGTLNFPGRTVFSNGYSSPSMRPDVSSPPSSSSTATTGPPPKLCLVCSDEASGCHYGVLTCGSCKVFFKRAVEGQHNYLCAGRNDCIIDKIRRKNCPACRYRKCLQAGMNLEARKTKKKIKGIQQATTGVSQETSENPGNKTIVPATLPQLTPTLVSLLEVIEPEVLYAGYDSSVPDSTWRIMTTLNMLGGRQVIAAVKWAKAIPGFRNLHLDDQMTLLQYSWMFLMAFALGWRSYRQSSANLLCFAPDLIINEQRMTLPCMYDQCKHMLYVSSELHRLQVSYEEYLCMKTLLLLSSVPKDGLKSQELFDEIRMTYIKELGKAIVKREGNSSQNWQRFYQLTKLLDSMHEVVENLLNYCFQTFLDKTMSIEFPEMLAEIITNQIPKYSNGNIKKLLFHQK

Potency, inactive:
Cc1c(OCc2ccccc2)c(=O)ccn1Cc1ccccc1 > 20.6 µM, COc1cc(OC)cc(C(=O)N2CCC(N3CCN(c4ccccc4)CC3)CC2)c1 > 20.6 µM, Fc1ccccc1-c1nc(NCCCN2CCOCC2)c2ccccc2n1 > 20.6 µM, COc1ccc(/C=N/n2cncn2)cc1CSc1ccccn1 > 20.6 µM, CC/C(=N\O)c1ccc(OC)c(OC)c1 > 20.6 µM, CC(=O)c1cc(CN2CCCCC2)cc(OC(C)C)c1 > 20.6 µM, COc1ccc(OC)c(N=C(C)C2=C(O)COC2=O)c1 > 20.6 µM, Cc1c(Cl)cccc1N1C(=O)C2ON(c3ccccc3)C(c3cccnc3)C2C1=O (stereo not given) > 20.6 µM, CCN(CC)c1ccc(C2Nc3cccc4cccc(c34)N2)c(O)c1 > 20.6 µM, CCSc1nc(N)c2c3c(sc2n1)CCC3 > 20.6 µM, Cn1cccc1/C=N/n1cnnc1 > 20.6 µM, CC1=C(c2ccc(Cl)cc2)[N+](=O)C(C)(C)N1[O-] > 20.6 µM, O=S(=O)(c1ccc(Cl)cc1)N1CCC(N2CCCCCC2)CC1 > 20.6 µM, COC(=O)CC1SC(=O)NC1=O (stereo not given) > 20.6 µM, COc1ccccc1-c1c(C)oc2c(CN3CCN(C)CC3)c(O)ccc2c1=O > 20.6 µM, COc1cccc(N2CCN(c3ncnc4c3[nH]c3ccc(F)cc34)CC2C)c1 (stereo not given) > 20.6 µM, Cc1ccc(C#N)c(SCc2cc3c(cc2Cl)OCO3)n1 > 20.6 µM, CCCCSc1nnc2n(CCc3ccccc3)c(=O)c3c4c(sc3n12)COC(C)(C)C4 > 20.6 µM, CC1(C)Cc2c(sc3ncn4nc(-c5ccco5)nc4c23)CO1 > 20.6 µM, CCCCCCOc1ccc(C(=O)n2cnc(N)n2)cc1 > 20.6 µM, Clc1ccc(-n2ncc3c(NCc4ccccn4)ncnc32)cc1 > 20.6 µM, CCOc1ccc(N=C(NC#N)SCC(=O)NC2CC2)cc1 > 20.6 µM, O[C@@H]1CC[C@H]2Cc3ccccc3N=C21 > 46 µM, CCCc1cc(-n2ccnc2C)n2c(nc3ccccc32)c1C#N > 20.6 µM, CCOC(=O)C(C(=O)OCC)N(C#N)c1nc(SC)nc(N(C)C)n1 > 20.6 µM, CC(=O)O[C@H]1C(=O)[C@]2(C)[C@H]([C@H](OC(=O)c3ccccc3)[C@]3(O)C[C@H](OC(=O)[C@H](O)[C@@H](NC(=O)c4ccccc4)c4ccccc4)C(C)=C1C3(C)C)[C@]1(OC(C)=O)CO[C@@H]1C[C@@H]2O > 20.6 µM, CC1(C)CC(N(Cc2ccco2)C(=O)Cc2ccccc2)CCO1 (stereo not given) > 20.6 µM, Cc1cc(NCCNC2=CC(=O)CCC2)nc2ccccc12 > 20.6 µM, Cc1cc(=O)oc(C)c1C(=O)NCC(C)NC(=O)c1c(C)cc(=O)oc1C (stereo not given) > 20.6 µM, CCOC(=O)c1c(C)n(C)c2ccc(OC)c(NC(=O)CN3CCSCC3)c12 > 20.6 µM, C=CCn1c(-c2ccccc2)n[nH]c1=S > 20.6 µM, CCOC(=O)c1sc(-n2[nH]c(C)cc2=O)nc1C > 20.6 µM, Cn1c(N2CCOCC2)nc2c1c(=O)n(Cc1ccc(Cl)cc1)c(=O)n2C > 20.6 µM, CC(=O)O[C@@H]1CC[C@]2(C)[C@H]3CC[C@]4(C)[C@H](C[C@H]5CCCC[C@@]54C(C)=O)[C@@H]3CC(=O)[C@@]2(O)C1 > 46 µM, O=C(COc1ccc(-c2nnc(N3CCCCC3)c3ccccc23)cc1)N1CCCCC1 > 20.6 µM, Cc1cc(=O)oc(C)c1C(=O)NCCNC(=O)c1c(C)cc(=O)oc1C > 20.6 µM, CN1CC(=O)Nc2ccc(F)cc2C1=O > 20.6 µM, CCCC(=O)N(Cc1cc2ccccc2[nH]c1=O)c1ccccc1OC > 20.6 µM, COCCCN1C(=O)C(O)=C(C(=O)c2ccco2)C1c1ccc(Br)cc1 (stereo not given) > 20.6 µM, CCOC(=O)c1[nH]c2cc3c(cc2c1NC(=O)CN1CCc2ccccc2C1)OCO3 > 20.6 µM
